About 83,000 compounds went through this panel and 20% of them were active in at least one assay; those are over-represented in the sample as a whole.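 Treatment: one concentration, 48 hours, 96-well format. Scoring: percent growth, with anything below 10 considered active.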 Unmarked numbers belong to inactive results. Calls of active or inactive are those of the source.
Columns and labels:
Experiment in all cases: NCI-60 one-dose screen, 48 h (100 = growth as untreated, 0 = no growth, -100 = all killed)
Conditions in all cases: 10 µM unless noted
HT29 colon = tested on: HT29 colon
SNB-75 CNS = tested on: SNB-75 CNS
SNB-19 CNS = tested on: SNB-19 CNS
U251 CNS = tested on: U251 CNS
PC-3 prostate = tested on: PC-3 prostate
SK-MEL-5 melanoma = tested on: SK-MEL-5 melanoma
UACC-62 melanoma = tested on: UACC-62 melanoma
LOX IMVI melanoma = tested on: LOX IMVI melanoma
SK-MEL-28 melanoma = tested on: SK-MEL-28 melanoma
SK-MEL-2 melanoma = tested on: SK-MEL-2 melanoma

Row | Compound | growth (HT29 colon) | growth (SNB-75 CNS) | growth (SNB-19 CNS) | growth (U251 CNS) | growth (PC-3 prostate) | growth (SK-MEL-5 melanoma) | growth (UACC-62 melanoma) | growth (LOX IMVI melanoma) | growth (SK-MEL-28 melanoma) | growth (SK-MEL-2 melanoma)
1 | COc1cccc(COc2ccc(/C=C3/C(=O)Nc4cc(Cl)ccc43)cc2)c1 | 93.8% | 84.2% | 97.5% | 98.9% | 84.5% | 93% | 86.7% | 97.9% | 102% | 107%
2 | N#Cc1nc(-c2ccccc2)oc1S(=O)(=O)N1CCCCC1 | 2.86% (active) | 94.8% | 95.8% | 94.5% | 88.1% | 93.7% | 96.4% | -82.5% (active) | 85.1% | 97.9%
3 | O=C1C2=C(C(=O)c3c(O)cccc31)C(c1ccco1)c1sc(=O)[nH]c1S2 (stereo unspecified) | 12.5% | 32.4% | 13.6% | 11.5% | 8.77% (active) | -93.4% (active) | -74.9% (active) | -2.86% (active) | -28.8% (active) | -7.37% (active)
4 | Cc1nc2cnc(N)c(C#Cc3cncc(C(=O)Nc4ccc(Cl)c(C(F)(F)F)c4)c3)c2nc1C | 31.5% | 44.6% | 90% | 77.4% | 85.3% | 86.9% | 39.7% | -77.4% (active) | 44.4% | 14.4%
5 | CN(C)S(=O)(=O)c1oc(-c2ccccc2)nc1C#N | 35.1% | 96.1% | 96.1% | 88.8% | 88.7% | 93.1% | 97.9% | -80.7% (active) | 87.8% | 110%
6 | CC(=O)c1ccc(Nc2nc(SC(C)C)nc(-c3ccccc3)c2C#N)cc1 | 99.6% | 92.3% | 87.2% | 89.5% | 88.1% | 98.1% | 82.3% | 95.1% | 104% | 117%
7 | Nc1ncc(-c2ccc3ncnc(N4CCc5cc(F)c(Cl)cc54)c3c2)cc1CO | 12.7% | -28.6% (active) | 19.1% | 18.8% | 8.02% (active) | -72.4% (active) | -60.5% (active) | 7.2% (active) | -4.29% (active) | -63.4% (active)
8 | CS(=O)(=O)c1ccc(-c2nc3ccccn3c2/C=N/Nc2nc(-c3ccc(Cl)cc3)cs2)cc1 | 110% | 120% | 107% | 108% | 102% | 91.7% | 102% | 122% | 93.1% | 102%
9 | Cc1cccc2sc(/N=C(\N)C(Br)Br)nc12 | -30.4% (active) | 7.62% (active) | 46.8% | 9.02% (active) | 40.8% | 51.4% | 22% | -86% (active) | 38.4% | 5.61% (active)
10 | C[C@@H](Nc1c(C#N)cnc2ccc(-c3cnc(N)nc3)cc12)c1ccccc1 | 18.7% | -13.2% (active) | 26.3% | 18.1% | 10% | -74.2% (active) | -9.74% (active) | 11.7% | 20% | -42.5% (active)
11 | OC1CCN(CCCOc2c3ccccc3nc3c2oc2ccc(Cl)cc23)CC1 | 1.25% (active) | 21% | 21.8% | 21.7% | 8.35% (active) | 26.6% | -19.5% (active) | -73.8% (active) | 24.9% | 14%
12 | Clc1ccc(Cc2nnc3sc(-c4cccnc4)nn23)cc1 | 102% | 94.4% | 93.3% | 99% | 101% | 96.4% | 91.1% | 96.7% | 109% | 113%
13 | NS(=O)(=O)c1cccc(Nc2nc(SCC(=O)c3ccc(Cl)cc3)nc3ccccc23)c1 | 88.4% | 33.6% | 69.6% | 46.4% | 57.2% | 73.5% | 62.6% | 28.7% | 89% | 77.3%
14 | CC(C)NC(=O)c1cc(-c2ccc(NC(=O)Nc3ccc(N4CCOCC4)c(C(F)(F)F)c3)cc2)nc2cccnc12 | 60.8% | 82.6% | 62.6% | 47% | 44.5% | 78.7% | 75.3% | 47.9% | 59.2% | 75.5%
15 | O=C(c1ccc(Cl)cc1)C1[C@H](c2ccc(Cl)cc2)[C@@H](c2ccccc2)NC12C(=O)Nc1ccc(Br)cc12 (stereo partly specified) | 0.232% (active) | 43.9% | 60.5% | 28.3% | 12.8% | 54.8% | 37.4% | 15.3% | 67.3% | 38.7%
16 | Cc1ccc2ccc3ccc(C)nc3c2n1.Cc1ccc2ccc3ccc(C)nc3c2n1.Oc1c(Cl)cc(Cl)c2ccc(CN3CCCCC3)nc12.[Ru] | -61.7% (active) | -71% (active) | -86.4% (active) | -54.5% (active) | -82.6% (active) | -97.9% (active) | -74% (active) | -91.2% (active) | -89.9% (active) | -83.1% (active)
17 | OC1CCN(CCCOc2c3ccc(Cl)cc3nc3c2oc2ccc(Cl)cc23)CC1 | -86% (active) | 14.9% | 29.5% | -93.5% (active) | 21% | -7.79% (active) | -68.4% (active) | -92.9% (active) | -84.5% (active) | 50.6%
18 | Nc1cc(-c2c[nH]c3ccccc23)nc2cc(-c3c[nH]c4ccccc34)nn12 | 9.63% (active) | 82.5% | 86.2% | 29.7% | 60.6% | 45.6% | 87.5% | -25.2% (active) | 59.6% | 96%
19 | COc1ccc(-c2nc3ccc(-c4nnc(SCC(=O)Nc5ccc(C(C)=O)cc5)o4)cc3[nH]2)cc1 | 116% | 92.6% | 119% | 104% | 104% | 93.5% | 96% | 108% | 112% | 134%
20 | [Cl][Ru].c1ccc(-c2cc(-c3ccccn3)nc(-c3ccccn3)c2)cc1.c1ccc(-c2ccnc3c2ccc2c(-c4ccccc4)ccnc23)cc1 | -47.6% (active) | -20% (active) | 12.2% | -54.8% (active) | -7.82% (active) | -94.9% (active) | -68% (active) | -71.4% (active) | -73.5% (active) | -91.6% (active)
21 | O=C(CSc1nc2sc3c(c2c(=O)n1-c1ccc(Cl)cc1)CCCC3)NNC(=O)Nc1ccc(Cl)c(C(F)(F)F)c1 | 6.06% (active) | 42.1% | 50.4% | 4.22% (active) | -2.4% (active) | 34.7% | 37.1% | 1.34% (active) | 53.7% | -9.26% (active)
22 | Cn1cc(-c2cc(N)n3nc(-c4cn(C)c5ccc(Cl)cc45)cc3n2)c2cc(Cl)ccc21 | -16.5% (active) | 83.2% | 99.4% | -4.82% (active) | 87.3% | 104% | 93.9% | 11.3% | 76.7% | 121%
23 | CN1C(=S)N(C)C2C1NN=C1SC(c3ccccc3)=CC(=O)N12 (stereo unspecified) | 103% | 115% | 98.9% | 95.1% | 87.5% | 64.3% | 78.3% | – | 102% | 95.2%
24 | Cc1cc2nc3c4cc(Cl)ccc4n(CC(=O)NCCN(C)C)c3nc2cc1C | -75.5% (active) | 64.1% | 81.5% | -38% (active) | 60.8% | 89.8% | 79.4% | – | -88.6% (active) | 112%
25 | N#Cc1c(-c2ccc(Cl)cc2)nc(SCc2ccccc2)nc1N1CCNCC1 | -47.6% (active) | 69.5% | 69.8% | -65.6% (active) | 59.2% | 84.5% | 89.8% | – | 108% | 112%
26 | O=C(NNc1nc2cc(F)ccc2n2c(CN3CC4(COC4)C3)ccc12)c1cnccn1 | 28.6% | 63.1% | 29.4% | 11.6% | 38.9% | -20.3% (active) | 5.57% (active) | – | 20.6% | 49.7%

— PubChem BioAssay (NCI)
